Source: PubChem BioAssay (several laboratories)
An excerpt weighted towards active compounds, which were near 5.4% of everything screened.
PP5 inh – inhibitors of human protein phosphatase 5 (PP5); hit rate 0.18% among 320,000; purified PP5c, OMFP substrate fluorescence; inhibition, % at 6.7 µM;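 active means inhibition above the campaign's mean inhibition across all tested compounds plus 3 SD, cut at about 9.5% in these data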;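 further: 0% = DMSO only and 100% = 100 µM cantharidin control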
PP1 counter – counter-screen for PP5 inhibitors: inhibitors of human PP1-alpha | purified PP1alpha, OMFP fluorescence | hit rate 0.9% among 320,000 | inhibition, % at 6.7 µM | P62136;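 active means inhibition above the mean inhibition of all tested compounds plus 3 SD, computed separately for each screening campaign, cut at about 15% in these data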
Target sequence (P62136 whole entry, looked up): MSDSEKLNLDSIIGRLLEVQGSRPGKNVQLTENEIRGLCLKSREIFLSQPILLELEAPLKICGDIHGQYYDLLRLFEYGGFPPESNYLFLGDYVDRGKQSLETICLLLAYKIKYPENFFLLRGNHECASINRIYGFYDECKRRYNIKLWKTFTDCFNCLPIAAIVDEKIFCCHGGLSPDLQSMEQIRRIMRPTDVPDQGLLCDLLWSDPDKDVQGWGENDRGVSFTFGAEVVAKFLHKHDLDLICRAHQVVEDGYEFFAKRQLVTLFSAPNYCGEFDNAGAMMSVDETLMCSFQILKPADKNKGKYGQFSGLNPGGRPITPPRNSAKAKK
CSC inhib – cancer stem cell inhibition. cancer stem cell-like cells viability, luminescence. inhibition, % at 7.5 µM. hit rate 1.1% among 300,000; in the data active means inhibition above about 75%; tested in HMLE shEcad cells
Calb FLC – affects C. albicans growth with fluconazole; C. albicans CaCi-2 (fluconazole-resistant clinical isolate) + fluconazole, Alamar Blue growth, 48 h; growth inhibition, % (concentration not given with the values); hit rate 0.57% among 300,000;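 active means growth inhibition above about 58% in most replicates, limit read from the data, passing the limit was not always enough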;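 further: all wells also contain fluconazole at 8 µg/ml as a sub-toxic cotreatment; 0% = median of DMSO wells and 100% = median of geldanamycin control wells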
ALR H2O2 inh – blocks human ALR sulfhydryl oxidase activity; P55789; purified ALR, DTT oxidation, H2O2 HRP-luminol luminescence; inhibition, % (concentration not given with the values); hit rate 3.8% among 290,000;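 active means mean replicate inhibition above about 79%, with every replicate also reaching it, limit read from the data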
Target sequence (P55789 whole entry, looked up): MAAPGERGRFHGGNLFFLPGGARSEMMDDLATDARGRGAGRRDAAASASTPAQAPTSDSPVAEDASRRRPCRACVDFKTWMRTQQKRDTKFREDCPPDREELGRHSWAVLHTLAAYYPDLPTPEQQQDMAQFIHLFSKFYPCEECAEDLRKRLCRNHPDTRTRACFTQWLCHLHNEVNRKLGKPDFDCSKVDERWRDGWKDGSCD
Starred values were filed as active, the others as inactive; ? = inconclusive; / = no result given.

SMILES | PP5 inh | PP1 counter | CSC inhib | Calb FLC | ALR H2O2 inh
CCCCNc1c(-c2ccc(OC)c(Sc3ccc(OC)cc3)c2)nc2cnccn12 | / | / | / | / | -2
Cc1ccc(C(=O)Oc2ccc(N3C(=O)CCC3=O)c(C)c2)cc1 | -1 | -3 | -10 | -22 | -13
C[C@H](CO)N1C[C@H](C)[C@@H](CN(C)C(=O)Nc2ccc(C(F)(F)F)cc2)Oc2c(NC(=O)Nc3ccc(C(F)(F)F)cc3)cccc2C1=O | / | / | 106* | / | 1
CCOc1cc(-c2c(C#N)c(N)nc3c2CCCC3C)ccc1O (stereo not given) | 1 | 3 | 17 | 38 | 98*
Cc1ccc(S(=O)(=O)N(C)/N=C/C=C/c2ccccc2)cc1 | 4 | 6 | -3 | -6 | /
CCOCCCNC(=O)c1ccc(N(C)S(=O)(=O)c2ccc(OC)cc2)cc1 | -1 | 0 | -6 | 106* | -3
COc1ccccc1N1CCN(CCN(C(=O)C2CCCCC2)c2ccccn2)CC1 | 2 | -6 | -8 | -21 | 97*
Cc1ccc(NC(=S)NC(=O)C2CC2)cc1Cl | / | / | 7 | 112* | 1
COc1cc(/C=C2/C(=O)NN(c3ccc(Cl)cc3)C2=O)cc(OC)c1O | 1 | 5 | 1 | 90* | 19
COc1ccc(-c2cc3nc(-c4ccccc4)cc(N4CCCC(O)C4)n3n2)cc1 (stereo not given) | 0 | -3 | 94* | -10 | -2
Cc1cccc(NC(=O)NNC(=O)COc2ccc(Cl)cc2)c1 | 4 | -1 | 6 | -20 | -11
COc1ccc(Cl)cc1Nc1nc(-c2sc(NC(=O)c3ccccc3)nc2C)cs1 | 3 | -2 | 1 | -7 | 44
Cc1cc(C)n2nc(C(=O)N/N=C/c3ccccc3C)nc2n1 | 1 | -5 | -9 | -4 | -2
O=C(NC12CC3CC(CC(C3)C1)C2)c1ccc(=O)oc1 | 0 | -4 | -10 | -2 | /
CCCCN(C)C(=O)Cn1cnc2sc(C)c(S(=O)(=O)N3CCN(c4ccccc4OC)CC3)c2c1=O | -2 | -4 | -13 | 1 | -3
O=C(Nc1cc([N+](=O)[O-])ccc1F)c1cccs1 | 3 | 0 | 1 | -1 | -4
CCOP(=O)(OCC)C(C#N)=C1SCN(c2ccccc2)CS1 | -1 | 9 | -1 | 3 | 99*
COc1ccc(Nc2nc(-c3ccc4c(c3)NC(=O)CO4)cs2)cc1 | 5 | -2 | 6 | 30 | -26
O=C(Nc1cccc(F)c1)c1ccccc1-c1ccccc1 | 2 | 3 | -8 | 4 | 0
COCCn1c(SCC(=O)Nc2ccc(C(C)=O)cc2)nc2c([nH]c3ccccc32)c1=O | 0 | 14 | -2 | / | 98*
CNC(=O)CN(c1ccc(C(C)C)cc1)S(C)(=O)=O | 4 | -5 | 1 | ? | -1
CCCN1CCC(=NNC(=O)c2ccc(Br)o2)CC1 | -1 | -1 | -9 | 1 | 3
CCOC(=O)c1oc2ccccc2c1CN1CCN(C(=O)c2ccccc2)CC1 | -1 | 3 | -17 | -2 | -3
COCC(=O)Nc1ccc(F)cc1 | 3 | -2 | -6 | -12 | -15
Cc1cccc(NC2=C/C(=N/S(=O)(=O)c3cccs3)c3ccccc3C2=O)c1 | 3 | -1 | 119* | / | /
SMILES | PP5 inh | PP1 counter | CSC inhib | Calb FLC | ALR H2O2 inh
COc1ccc(NC(=O)c2ccc([N+](=O)[O-])o2)cc1 | 2 | 0 | 48 | 103* | -27
Cn1c(=O)c(C(=O)NCCc2ccccc2)c(O)c2ccccc21 | 0 | -2 | 0 | 89* | 7
Fc1ccc(Nc2nc(N3CCOCC3)c3ccccc3n2)cc1 | 6 | 1 | / | -2 | 93*
C/C(=N\O)c1ccc2c3c([nH]c2c1)CCCC3 | 2 | -2 | -5 | 15 | 97*
O=C(CNS(=O)(=O)c1ccccc1)OCC(=O)c1c[nH]c2ccccc12 | 2 | 5 | / | / | -2
Nc1ccc(C(=O)N/N=C/c2cn(Cc3ccccc3)c3ccccc23)cc1 | / | / | 3 | -14 | -1
Cc1nn(C)cc1-c1n[nH]c(=S)n1-c1ccc(Cl)cc1 | 2 | 3 | 7 | -9 | -1
O=c1oc2ccccc2nc1/C=C(\O)c1ccc(Br)cc1 | 0 | -1 | -4 | 4 | -7
O=C(COC(=O)c1cc(-c2ccc(Cl)s2)nc2ccccc12)NCc1ccco1 | 6 | 7 | 3 | 3 | 92*
CN(C)c1ccc(NC(=O)CCn2c(=S)oc3ccccc32)cc1 | 1 | 0 | 1 | 6 | 98*
O=C(CCN1CCN(C(c2ccccc2)c2ccccc2)CC1)N/N=C/c1ccc(O)cc1 | 0 | 0 | / | -15 | 98*
O=Nc1c(-c2cccc([N+](=O)[O-])c2)nc2ncccn12 | 2 | -5 | 4 | 94* | /
Cc1ccc2nc(-c3ccc(SCC(=O)O)nc3)[nH]c2c1 | 2 | 2 | -6 | 5 | 98*
C(=N\NCc1ccccc1)/c1ccc2ncccc2c1 | 0 | -1 | 1 | 22 | /
O=c1nc2ccccc2c(NS(=O)(=O)c2ccc(Cl)cc2)n1-c1ccccc1 | 2 | -1 | / | 1 | 1
CC1N(C)c2cc(NC(=O)c3ccco3)ccc2C1(C)C (stereo not given) | 4 | 1 | -3 | -2 | 98*
O=C(c1ccc(-n2cccc2)cc1)N1CCCCC1 | -2 | -5 | -1 | -6 | /
COc1ccc(N2CCN(C(CNS(C)(=O)=O)c3ccco3)CC2)cc1 (stereo not given) | 0 | -1 | -4 | 30 | 92*
CC(=O)Nc1ccc(C(=O)NNC(=O)c2ccccc2-n2cccc2)cc1 | 2 | 3 | 8 | / | 3
O=C(C1=C[C@@H](c2ccc(Br)cc2)C[C@@H](OCc2ccc(CO)cc2)O1)N1CCN(Cc2ccccc2)CC1 | 0 | 3 | 40 | -11 | -8
O=C1Nc2ccccc2N=C(c2ccccc2)c2ccccc21 | -1 | -5 | -7 | -5 | 83*
CCCC(c1nnnn1C(C)(C)C)N1CCN(c2ccccc2)CC1 (stereo not given) | 2 | -3 | -18 | -1 | 98*
COc1cccc(CNC(=O)CSCC(=O)Nc2ccc(C)cc2)c1 | -1 | 0 | -3 | -2 | 99*
COc1ccccc1NS(=O)(=O)c1cc(NC(=O)CCC(=O)c2cccs2)ccc1Cl | 2 | 4 | 0 | ? | -8
CCN(CC)CCC(c1ccc(N(C)C)cc1)c1c(O)cc(OC)cc1OC (stereo not given) | 1 | -2 | 1 | -2 | 99*
SMILES | PP5 inh | PP1 counter | CSC inhib | Calb FLC | ALR H2O2 inh
CC(C)(C)NC(=O)C(c1ccc(F)cc1)N(CCc1ccccc1)C(=O)c1ccn[nH]1 (stereo not given) | 1 | 2 | -1 | 6 | 4
Cc1cc(=O)oc2c(N)c(O)ccc12 | 0 | -2 | -2 | 2 | 97*
COc1cc(N(Cc2ccccc2)Cc2ccccc2)c2ncn(C(C)C)c2c1 | 0 | 0 | 31 | / | 10
O=C(OCCC1Oc2cccnc2NC1=O)c1ccc(F)cc1 (stereo not given) | -2 | 0 | 34 | -6 | 29
O=[N+]([O-])c1cccnc1Oc1ccccc1F | 0 | -2 | -9 | -3 | -3
Cc1oc(-c2ccc(Cl)cc2)nc1CS(=O)CC(=O)NCCCN1CC(C)CC(C)C1 (stereo not given) | 1 | -2 | -11 | -7 | 13
O=c1c2ccccc2nc(-c2ccccc2Cl)n1O | 1 | -1 | -9 | 18 | -2
